These results are taken from PubChem BioAssay (NCATS).

Results filed as inconclusive are left out. Where a call stands in place of a potency, no number is given. The source made the active and inactive calls. Calls come from the whole dose curve; as a rule, active = well fitted curve in the direction sought with a large enough effect; inconclusive = small, poorly fitted or top-dose-only effect, or another doubt; inactive = no such curve, though single readings can be large; an effect the other way counts as inactive or inconclusive.

The first test can be described thus: qHTS for Antimalaria activity screened against the NCATS CANVASS Library (AID 1347380). Note: nearly all actives have a fitted effect of over 40% in size. Note: potency is the fitted concentration of half-maximal effect. The note with it: P. falciparum Dd2 growth, SYBR Green fluorescence, 72 h; series mostly up to 28.7 µM. In outline: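 Dd2 strain, infected erythrocytes 2.5% Hct final / 0.3% parasitemia. 11-pt qHTS titration, 72 h, 37C, 5% O2, 5% CO2. Lysis buffer + SYBR Green, 18 h, fluorescence 485/535 nm.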
On the technique in general: In qHTS, concentration-response curves come from the screen itself.
In the case of `C[C@@H]1CC[C@@H](c2ccoc2)N2C[C@@]3(CC[C@@H]12)CS[C@@]1(CC[C@H]2[C@H](C)CC[C@@H](c4ccoc4)N2[C@@H]1O)C3`, the Potency is 1880 nM (active).
The same measure, in the same setting: the entry for `C[C@]12CC(O)C3[C@@H](CCC4C[C@@H](O)CC[C@@]43CO)[C@@]1(O)CCC2C1=CC(=O)OC1` (stereo not given in full) is “inactive”.
Take `CO[C@@H](/C=C/CC/C=C/C(=O)O)[C@@H](O)[C@H](C)/C=C(\C)[C@@H](O)[C@H](C)C(=O)CCCC1CC(=O)NC(=O)C1`: the Potency result is “inactive”.
As for `O=C(c1ccccc1O)c1[nH]c(Cl)c(Cl)c1-n1c(C(=O)c2ccccc2O)cc(Cl)c1Cl`, the Potency is 472 nM (active).
Same read-out and setting: the same measure for `CC[C@@H]1CN2CC[C@@]3(O)C(=Nc4cccc(OC)c43)[C@@H]2C[C@@H]1/C(=C\OC)C(=O)OC`: 14900 nM (active).
The same measure, in the same setting: the same measure for `c1ccc2c3c([nH]c2c1)CNCC3`: “inactive”.
Same read-out and setting: the same measure for `CO[C@H](c1ccccc1)[C@H]1NC(=O)C(C)NC(=O)C(C[C@@H](C)CO)N(C)C(=O)[C@@H](C(O)c2cn(C(C)(C)C3CO3)c3ccccc23)NC(=O)C(C(C)C=C(C)C)NC(=O)C(CC(C)C)N(C)C(=O)C(C(C)C)NC1=O` (stereo not given in full): 292 nM (active); for `CCN1C[C@]2(C)CC[C@H](O)[C@]34C1C(C[C@H]23)[C@@]12CC[C@H](CC14)[C@](O)(COC(=O)c1ccc(OC)c(OC)c1)[C@H]2O` (stereo not given in full): “inactive”; for `CCC(=O)CCCCC[C@@H]1NC(=O)[C@H]2CCCCN2C(=O)[C@H]([C@@H](C)CC)NC(=O)[C@H](Cc2cn(OC)c3ccccc23)NC1=O`: 33.4 nM (active).

Another test is described as follows: Inflammasome Signaling qHTS Counterscreen: IL-1-beta AlphaLISA counterscreen against the NCATS CANVASS Library (AID 1347381).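 Note: cell-free check with purified IL-1β in medium and no THP-1 cells.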 The note with it: Purified IL-1beta AlphaLISA signal interference counterscreen; series mostly up to 57.5 µM. In outline: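 Cell-free interference check: compounds added to medium spiked with 4 pg purified IL-1β. Anti-IL-1β acceptor beads (6 ug/mL) with 0.6 nM biotinylated antibody added for 1 h at RT, then streptavidin donor beads (24 ug/mL) for 30 min in the dark. AlphaLISA read at 680/615 nm.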
As for `CC1=CC2CC[C@@H]3[C@@H](C)C[C@H](C)[C@@H](C1)N23` (stereo not given in full), the molecule was classed as inactive.
On the same count and under the same terms, the entry for `CC=C1CN(C=O)[C@H]2C[C@@H]1[C@@H](C(=O)OC)[C@@]13CCOC21Nc1ccccc13` (stereo not given in full) is “inactive”; for `C[C@@H]1CC[C@@H](c2ccoc2)N2C[C@@]3(CC[C@@H]12)CS[C@@]1(CC[C@H]2[C@H](C)CC[C@@H](c4ccoc4)N2[C@@H]1O)C3` it is “inactive”; for `CCN1C[C@]2(C)CC[C@@H](O)[C@]34C1[C@H](C[C@H]23)C12CCC(CC14)[C@](O)(CO)[C@H]2O` (stereo not given in full) it is “inactive”.
Same read-out and setting: the entry for `CO[C@@H](/C=C/CC/C=C/C(=O)O)[C@@H](O)[C@H](C)[C@@H](O)/C(C)=C/[C@H](C)C(=O)CCCC1CC(=O)NC(=O)C1` is “inactive”; for `CCCC[C@@H]1CC[C@H]2CCCC(CCC)N12` (stereo not given in full) it is “inactive”; for `C[C@]12CC(O)C3[C@@H](CCC4C[C@@H](O)CC[C@@]43CO)[C@@]1(O)CCC2C1=CC(=O)OC1` (stereo not given in full) it is “inactive”.
Still for that read-out and setting: the entry for `CO[C@@H](/C=C/CC/C=C/C(=O)O)[C@@H](O)[C@H](C)/C=C(\C)[C@@H](O)[C@H](C)C(=O)CCCC1CC(=O)NC(=O)C1` is “inactive”.
Take `O=C(c1ccccc1O)c1[nH]c(Cl)c(Cl)c1-n1c(C(=O)c2ccccc2O)cc(Cl)c1Cl`: the molecule was called inactive.
On to `CC[C@@H]1CN2CC[C@@]3(O)C(=Nc4cccc(OC)c43)[C@@H]2C[C@@H]1/C(=C\OC)C(=O)OC`, for which the molecule was classed as inactive.
Still for that read-out and setting: the entry for `c1ccc2c3c([nH]c2c1)CNCC3` is “inactive”.
Still for that read-out and setting: the entry for `CNCCc1ccccc1` is “inactive”; for `CCCCC[C@@H]1OC(=O)[C@@H](C)N(C)C(=O)[C@H](CCCCC)OC(=O)C(C)N(C)C(=O)[C@H](CCCCC)OC(=O)[C@@H](C)N(C)C(=O)[C@H](CCCCC)OC(=O)C(C)N(C)C1=O` (stereo not given in full) it is “inactive”; for `CO[C@H](c1ccccc1)[C@H]1NC(=O)C(C)NC(=O)C(C[C@@H](C)CO)N(C)C(=O)[C@@H](C(O)c2cn(C(C)(C)C3CO3)c3ccccc23)NC(=O)C(C(C)C=C(C)C)NC(=O)C(CC(C)C)N(C)C(=O)C(C(C)C)NC1=O` (stereo not given in full) it is “inactive”.
Take `CC1=CC(=O)C2=C(C)C[C@H](O)[C@@H]3[C@H](OC(=O)[C@@H]3C)[C@@H]12`: the result was inactive.
Consider `CCN1C[C@]2(C)CC[C@H](O)[C@]34C1C(C[C@H]23)[C@@]12CC[C@H](CC14)[C@](O)(COC(=O)c1ccc(OC)c(OC)c1)[C@H]2O` (stereo not given in full), for which the result was inactive.
Still for that read-out and setting: the same measure for `CCC(=O)CCCCC[C@@H]1NC(=O)[C@H]2CCCCN2C(=O)[C@H]([C@@H](C)CC)NC(=O)[C@H](Cc2cn(OC)c3ccccc23)NC1=O`: “inactive”.

Another test in a line: qHTS for Activators of p53 Stress Response Pathway screened against the NCATS CANVASS Library (AID 1347388). The note with it: p53RE-bla HCT-116, beta-lactamase reporter, 16 h; series mostly up to 46.1 µM. An outline of the steps:
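p53RE-bla HCT-116 cells (4000/well) were pre-incubated for 5 h, then treated with compound (11 points) for 16 h at 37C. After 2 h with CCF4, the 460/530 nm ratio gave reporter activation; CellTiter-Glo measured viability.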
With `CC1=CC2CC[C@@H]3[C@@H](C)C[C@H](C)[C@@H](C1)N23` (stereo not given in full), the Potency result was “inactive”.
The same measure, in the same setting: the entry for `CC=C1CN(C=O)[C@H]2C[C@@H]1[C@@H](C(=O)OC)[C@@]13CCOC21Nc1ccccc13` (stereo not given in full) is “inactive”; for `CCN1C[C@]2(C)CC[C@@H](O)[C@]34C1[C@H](C[C@H]23)C12CCC(CC14)[C@](O)(CO)[C@H]2O` (stereo not given in full) it is “inactive”.
Same read-out and setting: the entry for `CO[C@@H](/C=C/CC/C=C/C(=O)O)[C@@H](O)[C@H](C)[C@@H](O)/C(C)=C/[C@H](C)C(=O)CCCC1CC(=O)NC(=O)C1` is “inactive”.
The same measure, in the same setting: the entry for `CCCC[C@@H]1CC[C@H]2CCCC(CCC)N12` (stereo not given in full) is “inactive”.
With `C[C@]12CC(O)C3[C@@H](CCC4C[C@@H](O)CC[C@@]43CO)[C@@]1(O)CCC2C1=CC(=O)OC1` (stereo not given in full), the Potency entry was “inactive”.
`CO[C@@H](/C=C/CC/C=C/C(=O)O)[C@@H](O)[C@H](C)/C=C(\C)[C@@H](O)[C@H](C)C(=O)CCCC1CC(=O)NC(=O)C1`: the Potency result is “inactive”.
Same read-out and setting: the same measure for `CC[C@@H]1CN2CC[C@@]3(O)C(=Nc4cccc(OC)c43)[C@@H]2C[C@@H]1/C(=C\OC)C(=O)OC`: “inactive”; for `c1ccc2c3c([nH]c2c1)CNCC3`: “inactive”.
On the same count and under the same terms, the entry for `CNCCc1ccccc1` is “inactive”; for `CCCCC[C@@H]1OC(=O)[C@@H](C)N(C)C(=O)[C@H](CCCCC)OC(=O)C(C)N(C)C(=O)[C@H](CCCCC)OC(=O)[C@@H](C)N(C)C(=O)[C@H](CCCCC)OC(=O)C(C)N(C)C1=O` (stereo not given in full) it is “inactive”.
Same read-out and setting: the same measure for `CO[C@H](c1ccccc1)[C@H]1NC(=O)C(C)NC(=O)C(C[C@@H](C)CO)N(C)C(=O)[C@@H](C(O)c2cn(C(C)(C)C3CO3)c3ccccc23)NC(=O)C(C(C)C=C(C)C)NC(=O)C(CC(C)C)N(C)C(=O)C(C(C)C)NC1=O` (stereo not given in full): “inactive”.
On to `CC1=CC(=O)C2=C(C)C[C@H](O)[C@@H]3[C@H](OC(=O)[C@@H]3C)[C@@H]12`, for which the Potency result was “inactive”.
As for `CCN1C[C@]2(C)CC[C@H](O)[C@]34C1C(C[C@H]23)[C@@]12CC[C@H](CC14)[C@](O)(COC(=O)c1ccc(OC)c(OC)c1)[C@H]2O` (stereo not given in full), the Potency result is “inactive”.
